Data: PubChem BioAssay
Calls of active or inactive are those of the source.

Tested on: not listed separately
Experiment: S. cerevisiae growth modulation with rapamycin, primary screen, strain BY4716, OD600, 96 h (AID 1091); further: test concentration not given here
Conditions: higher = more signal, called active from +8 up or from −8 down
For `COc1ccc([Si](C)(C)[C@@H]2[C@@H](CCO)O[C@]3(C(=O)N(Cc4ccccc4)c4ccc(N5C(=O)COc6ccccc65)cc43)[C@H]2C)cc1`, the z-score was 9.67 (active). With `CC(C)(C)OC(=O)CC[C@@]1(C(=O)N2CCCCC2)N=C(c2ccc(OCCCO)cc2)O[C@@H]1c1ccccc1CN=[N+]=[N-]` the z-score was -0.0683 (inactive). For `CC(C)C(CO)N1C(=O)[C@@H]2[C@H]3C(=O)OCC=C[C@H]3OC23C=CCN(CCN2CCOCC2)C(=O)[C@@H]13` (some centres not stated), the z-score was 0.759 (inactive). With `CN1C(=O)C2C=CC(C(O)c3cccc4ccccc34)N(NC(=O)OC(C)(C)C)C2C1=O` (configuration not stated) the z-score was -0.0612 (inactive). With `COCCOC(=O)N1C(=O)[C@@]2(c3cc(C#Cc4ccc(OC)cc4)ccc31)[C@H](C(=O)N1CCc3cc(OC)c(OC)cc3C1)[C@H]1C(=O)O[C@H](c3ccccc3)[C@H](c3ccccc3)N1[C@@H]2c1ccc(OCCO)cc1` the z-score was 5.75 (inactive). In the case of `CCOC(=O)C1=CC[C@@H](c2ccccc2)N(S(=O)(=O)c2ccc(C)cc2)[C@H]1C=C(C)C`, the z-score is reported as 4 (inactive). In the case of `C[N+](C)(C)CCCC[C@@H]1NC(=O)[C@H]2C[C@@H](C(=O)NCCCCCCN)[C@@H](c3cccc(OCCO)c3)N2C1=O`, the z-score is reported as -0.133 (inactive). For `COC(=O)C(CC#Cc1ccc2c(c1)[C@]1(C(=O)N2)[C@H](c2ccc(O)cc2)N2[C@H](c3ccccc3)[C@H](c3ccccc3)OC(=O)[C@H]2[C@@H]1C(N)=O)C(=O)OC`, the z-score was -0.438 (inactive). For `CCOc1cc(C(O)C2C=CC3C(=O)NC(=O)C3N2Nc2ccccn2)ccc1O` (configuration not stated), the z-score was -0.0339 (inactive). For `C[N+](C)(C)CCCCCCNC(=O)[C@@H]1C[C@@H]2C(=O)NCC(=O)N2[C@@H]1c1cccc(OCCO)c1`, the z-score was -0.683 (inactive). With `O=C1c2ccccc2C(=O)C2CC([C@H]3Oc4ccccc4S(=O)(=O)N4CCC[C@@H]34)=CCC12` (some centres not stated) the z-score was 0.388 (inactive). For `CCCc1cc2c(n1Cc1ccc(OC)cc1)C(C)C1CN(C(=O)c3ccccc3)C(C)(C(=O)OC)C21` (configuration not stated), the z-score was 1.64 (inactive). In the case of `CC(=O)NCCCC[C@@H]1NC(=O)[C@@H]2C[C@H](C(=O)NCCCC[N+](C)(C)C)[C@H](c3cccc(OCCO)c3)N2C1=O`, the z-score is reported as -0.465 (inactive). For `[N-]=[N+]=Nc1ccccc1[C@@H]1OC(c2ccc(OCCCO)cc2)=N[C@]1(CCS(=O)(=O)c1ccccc1)C(=O)NCc1ccccc1`, the z-score was 0.635 (inactive). With `CN(C)CCCC[C@@H]1NC(=O)[C@H]2C[C@@H](C(=O)NCCCCCCNC(=O)CS)[C@@H](c3ccc(O)cc3)N2C1=O` the z-score was -0.342 (inactive). With `COC(=O)[C@@]1(Cc2ccc(OC)cc2)[C@H]2c3cc(C(=O)N4CCCC4)n(Cc4ccc(C)o4)c3C[C@H]2CN1C(=O)c1ccccc1` the z-score was -2.14 (inactive). For `O=C1N(Cc2ccccc2)c2ccccc2[C@H]2OC(c3ccc(OCCCO)cc3)=N[C@@]12CCS(=O)(=O)c1ccccc1`, the z-score was 8.14 (active). With `COCCCNC(=O)[C@]1(Cc2ccccc2)N=C(c2ccc(OCCCO)cc2)O[C@@H]1c1ccccc1N=[N+]=[N-]` the z-score was 1.37 (inactive). For `CCCCC(=C=CC[C@H](O)c1cccc(OCCO)c1)C[C@H](O)COCc1ccccc1`, the z-score was -1.15 (inactive). For `COC(=O)c1ccc(OC)c(/C=C\CC(CCc2ccccc2)OC(=O)c2ccncc2)c1` (configuration not stated), the z-score was 3.39 (inactive). With `COc1ccc([Si](C)(C)[C@H]2[C@H](CC(=O)N3CCC[C@H]3CO)O[C@@]3(C(=O)N(Cc4ccc(N5C(=O)c6cccc7cccc5c67)cc4)c4ccccc43)[C@@H]2C)cc1` the z-score was -0.403 (inactive). With `COc1cc(NN2C(C(O)c3ccc(I)cc3)C=CC3C(=O)N(C)C(=O)C32)cc(OC)c1OC` (configuration not stated) the z-score was 0.0514 (inactive). In the case of `C=CCC(OC(C)=O)[C@@H]1[C@@H](N(Cc2ccc(-c3ccccc3)cc2)C(=O)c2cccc3ccccc23)c2cc(OCCCO)ccc2N1C(=O)c1ccc2ccccc2n1` (some centres not stated), the z-score is reported as -0.291 (inactive). With `C=CCC(OC(C)=O)[C@@H]1[C@@H](N(Cc2cccc3ccccc23)C(=O)Cc2ccc(F)cc2)c2cc(OCCCO)ccc2N1C(=O)Cc1ccc(OC)cc1` (some centres not stated) the z-score was -0.72 (inactive). In the case of `O=C1O[C@H](c2ccccc2)[C@H](c2ccccc2)N2[C@H]1[C@@H](C(=O)N1CCN(c3ncccn3)CC1)[C@]1(C(=O)Nc3ccc(C#CCCO)cc31)[C@H]2c1ccccc1OCCO`, the z-score is reported as 3.87 (inactive). With `COC(=O)[C@@]1(Cc2ccccc2)[C@H]2c3cc(C(=O)N4CCCC4)n(CCO)c3C[C@H]2CN1C(=O)c1ccccc1` the z-score was -1.88 (inactive). For `COCCCNC(=O)[C@@]1(Cc2ccccc2I)c2ccccc2C(=O)N(Cc2ccccc2Cl)[C@H]1c1ccc(CO)cc1`, the z-score was -0.905 (inactive).

Target: Torsin-1A-interacting protein 2 (Homo sapiens) (UniProt Q8NFQ8)
Sequence (Q8NFQ8 whole entry, looked up): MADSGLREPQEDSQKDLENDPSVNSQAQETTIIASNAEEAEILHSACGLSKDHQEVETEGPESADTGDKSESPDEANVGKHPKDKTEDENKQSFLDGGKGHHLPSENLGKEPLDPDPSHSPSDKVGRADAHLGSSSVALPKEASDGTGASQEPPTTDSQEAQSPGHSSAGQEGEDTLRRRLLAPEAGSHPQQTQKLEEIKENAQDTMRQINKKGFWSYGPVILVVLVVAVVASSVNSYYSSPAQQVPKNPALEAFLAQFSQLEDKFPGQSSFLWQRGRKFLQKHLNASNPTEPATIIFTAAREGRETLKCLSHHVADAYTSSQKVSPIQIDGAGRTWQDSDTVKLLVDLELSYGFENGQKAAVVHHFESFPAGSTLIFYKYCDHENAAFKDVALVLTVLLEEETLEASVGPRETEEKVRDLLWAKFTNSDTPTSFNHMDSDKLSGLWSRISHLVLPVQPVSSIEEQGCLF
Experiment: LULL1 binders on small-molecule microarray, primary screen, cell lysate, human LULL1 lysate, 635/667 nm fluorescence (AID 1092);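 further: probe is lysate of COS7 cells overexpressing human LULL1; score merges per-feature 667 nm fluorescence with signal-to-noise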
Conditions: hLULL1 lysate binding, 635 nm fluorescence, higher = more signal
Molecule `COC(=O)[C@@]1(Cc2ccc(OC)cc2)[C@H]2c3cc(C(=O)N(C)C)n(Cc4cc(C)n(C)n4)c3C[C@H]2CN1C(=O)c1ccccc1` has a composite z-score of 3.99. Molecule `O=C(NCc1ccccc1)[C@]1(Cc2ccccc2)N=C(c2ccc(OCCCO)cc2)O[C@@H]1c1ccccc1` has a composite z-score of 2.68. Work on `[N-]=[N+]=NCc1ccccc1[C@H]1OC(c2ccc(OCCCO)cc2)=N[C@@]1(Cc1ccccc1N=[N+]=[N-])C(=O)N1CCCCC1` yielded a composite z-score of 3.44. In the case of `COCCOC(=O)N1C(=O)[C@@]2(c3ccccc31)[C@H](c1ccc(OCCO)cc1)N1[C@H](c3ccccc3)[C@H](c3ccccc3)OC(=O)[C@H]1[C@@H]2C(=O)NC[C@H](O)c1ccccc1`, the composite z-score is reported as 3.09. Molecule `COc1ccc(C(=O)Nc2ccc3c(c2)[C@]2(O[C@@H](CCO)[C@H]([Si](C)(C)c4ccc(OC)cc4)[C@H]2C)C(=O)N3Cc2ccccc2)cc1` has a composite z-score of 0.468. Work on `CN(C)C(=O)[C@]1(Cc2ccccc2N=[N+]=[N-])N=C(c2ccc(OCCCO)cc2)O[C@@H]1c1ccccc1CN=[N+]=[N-]` yielded a composite z-score of 3.51. Molecule `COCCOC(=O)N1C(=O)[C@@]2(c3cc(C#Cc4ccc(OC)cc4)ccc31)[C@H](C(=O)N1CCc3cc(OC)c(OC)cc3C1)[C@H]1C(=O)O[C@H](c3ccccc3)[C@H](c3ccccc3)N1[C@@H]2c1ccc(O)cc1` has a composite z-score of 2. Molecule `COc1ccc(C#Cc2ccc3c(c2)[C@]2(C(=O)N3)[C@H](C(N)=O)[C@H]3C(=O)O[C@H](c4ccccc4)[C@H](c4ccccc4)N3[C@@H]2c2ccc(O)cc2)cc1` has a composite z-score of 2.94. For `COc1ccc([Si](C)(C)[C@@H]2[C@@H](CCO)O[C@]3(C(=O)N(Cc4ccccc4)c4ccc(N5C(=O)COc6ccccc65)cc43)[C@H]2C)cc1`, the composite z-score was 1.74. Molecule `CC(C)(C)OC(=O)CC[C@@]1(C(=O)N2CCCCC2)N=C(c2ccc(OCCCO)cc2)O[C@@H]1c1ccccc1CN=[N+]=[N-]` has a composite z-score of 3.66. `CC(C)C(CO)N1C(=O)[C@@H]2[C@H]3C(=O)OCC=C[C@H]3OC23C=CCN(CCN2CCOCC2)C(=O)[C@@H]13` (some centres not stated) gave a composite z-score of 1.13. `CN1C(=O)C2C=CC(C(O)c3cccc4ccccc34)N(NC(=O)OC(C)(C)C)C2C1=O` (configuration not stated) showed a composite z-score of 2.63. Work on `COCCOC(=O)N1C(=O)[C@@]2(c3cc(C#Cc4ccc(OC)cc4)ccc31)[C@H](C(=O)N1CCc3cc(OC)c(OC)cc3C1)[C@H]1C(=O)O[C@H](c3ccccc3)[C@H](c3ccccc3)N1[C@@H]2c1ccc(OCCO)cc1` yielded a composite z-score of 1.32. `CCOC(=O)C1=CC[C@@H](c2ccccc2)N(S(=O)(=O)c2ccc(C)cc2)[C@H]1C=C(C)C` showed a composite z-score of 3.22. `C[N+](C)(C)CCCC[C@@H]1NC(=O)[C@H]2C[C@@H](C(=O)NCCCCCCN)[C@@H](c3cccc(OCCO)c3)N2C1=O` showed a composite z-score of 3.06. `COC(=O)C(CC#Cc1ccc2c(c1)[C@]1(C(=O)N2)[C@H](c2ccc(O)cc2)N2[C@H](c3ccccc3)[C@H](c3ccccc3)OC(=O)[C@H]2[C@@H]1C(N)=O)C(=O)OC` showed a composite z-score of -0.759. Molecule `CCOc1cc(C(O)C2C=CC3C(=O)NC(=O)C3N2Nc2ccccn2)ccc1O` (configuration not stated) has a composite z-score of 0.394. `C[N+](C)(C)CCCCCCNC(=O)[C@@H]1C[C@@H]2C(=O)NCC(=O)N2[C@@H]1c1cccc(OCCO)c1` gave a composite z-score of 2.23. Molecule `O=C1c2ccccc2C(=O)C2CC([C@H]3Oc4ccccc4S(=O)(=O)N4CCC[C@@H]34)=CCC12` (some centres not stated) has a composite z-score of -0.312. Molecule `CCCc1cc2c(n1Cc1ccc(OC)cc1)C(C)C1CN(C(=O)c3ccccc3)C(C)(C(=O)OC)C21` (configuration not stated) has a composite z-score of 3.37. With `CC(=O)NCCCC[C@@H]1NC(=O)[C@@H]2C[C@H](C(=O)NCCCC[N+](C)(C)C)[C@H](c3cccc(OCCO)c3)N2C1=O` the composite z-score was -0.0272. `[N-]=[N+]=Nc1ccccc1[C@@H]1OC(c2ccc(OCCCO)cc2)=N[C@]1(CCS(=O)(=O)c1ccccc1)C(=O)NCc1ccccc1` showed a composite z-score of 3.23. Molecule `CN(C)CCCC[C@@H]1NC(=O)[C@H]2C[C@@H](C(=O)NCCCCCCNC(=O)CS)[C@@H](c3ccc(O)cc3)N2C1=O` has a composite z-score of 3.31. For `COC(=O)[C@@]1(Cc2ccc(OC)cc2)[C@H]2c3cc(C(=O)N4CCCC4)n(Cc4ccc(C)o4)c3C[C@H]2CN1C(=O)c1ccccc1`, the composite z-score was 3.24. In the case of `O=C1N(Cc2ccccc2)c2ccccc2[C@H]2OC(c3ccc(OCCCO)cc3)=N[C@@]12CCS(=O)(=O)c1ccccc1`, the composite z-score is reported as 3.36. For `COCCCNC(=O)[C@]1(Cc2ccccc2)N=C(c2ccc(OCCCO)cc2)O[C@@H]1c1ccccc1N=[N+]=[N-]`, the composite z-score was 3.16. With `CCCCC(=C=CC[C@H](O)c1cccc(OCCO)c1)C[C@H](O)COCc1ccccc1` the composite z-score was 1.04. `COC(=O)c1ccc(OC)c(/C=C\CC(CCc2ccccc2)OC(=O)c2ccncc2)c1` (configuration not stated) showed a composite z-score of 0.673. `COc1ccc([Si](C)(C)[C@H]2[C@H](CC(=O)N3CCC[C@H]3CO)O[C@@]3(C(=O)N(Cc4ccc(N5C(=O)c6cccc7cccc5c67)cc4)c4ccccc43)[C@@H]2C)cc1` showed a composite z-score of 2.5. `COc1cc(NN2C(C(O)c3ccc(I)cc3)C=CC3C(=O)N(C)C(=O)C32)cc(OC)c1OC` (configuration not stated) gave a composite z-score of 2.75.
